Source: PubChem BioAssay
Activity calls are given as the source filed them. Unless noted, how the calls were made is not given here.

How the values were obtained:
[1] = resazurin metabolic signal in HepG2 cells – cell-based, resazurin fluorescence, 24 h, PK04 Diversity Set, profiling panel (AID 1172); details: HepG2 viability, higher = more signal; further: test concentration not given here
[2] = budding yeast growth changes without added modifier – OD600, strain BY4716, 24 h, basal condition, primary screen (AID 1173); details: S. cerevisiae BY4716 growth, OD600, 24 h; higher = more signal, called active from +8 up or from −8 down
[3] = viability profiling in MM1S myeloma cells – cell-based, resazurin fluorescence, basal, 24 h, PK04 Diversity Set, profiling panel (AID 1174); details: higher = more signal, called active from +8 up or from −8 down;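 further: MM1S multiple myeloma cell line; test concentration not given here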
[4] = target: Dihydroorotate dehydrogenase (quinone), mitochondrial (Plasmodium falciparum (isolate 3D7)) (UniProt Q08210); experiment: inhibition of P. falciparum DHODH – biochemical, C-terminal His tag, absorbance 600 nm, primary screen (AID 1175); details: PfDHODH enzyme, DCIP absorbance 600 nm; higher = more signal, called active from +8 up or from −8 down;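 further: recombinant parasite enzyme with a five histidine tag at its C terminus; test concentration not given here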
[5] = inhibition of PAO1 biofilm formation – strain PAO1, LB-PBS medium, absorbance 600 nm, primary screen (AID 1176); further: test concentration not given here; details: P. aeruginosa PAO1 growth/biofilm, A600, 12 h; higher = more signal
[6] = growth modulation of vineyard yeast isolate – strain RM11-1a, OD600, basal, 24 h, primary screen (AID 1177);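 further: cultures grown under basal conditions with no added stressor; test concentration not given here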; details: S. cerevisiae RM11-1a growth, OD600, 24 h; higher = more signal, called active from +8 up or from −8 down
[7] = growth of efflux-deficient E. coli DRC39 – strain DRC39, OD650, 24 h, E. coli filamentation inducers, primary screen (AID 1178);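 further: growth measured as culture turbidity by optical density at 650 nm; test concentration not given here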; details: E. coli DRC39 acrAB, higher = more signal, called active from +8 up or from −8 down
[8] = growth of efflux-deficient E. coli DRC39 – strain DRC39, OD650, 48 h, E. coli filamentation inducers, primary screen (AID 1179);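 further: screen aims at cell division blockers that make cells filament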; details: E. coli DRC39 delta-acrAB growth, higher = more signal, called active from +8 up or from −8 down
[9] = viability profiling in RPMI8226 myeloma cells – cell-based, resazurin fluorescence, basal, 24 h, PK04 Diversity Set, profiling panel (AID 1180); details: higher = more signal;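 further: RPMI8826 multiple myeloma cell line at 5000 cells per well; test concentration not given here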
[10] = target: E3 ubiquitin-protein ligase XIAP (Homo sapiens) (UniProt P98170); experiment: small molecules binding XIAP protein – biophysical, small-molecule microarray, fluorescence 635 nm, primary screen (AID 1181); details: higher = more signal;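 further: score merges 667 nm emission and signal to noise over triplicate slides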
E3 ubiquitin-protein ligase XIAP (Homo sapiens), sequence (P98170 whole entry, looked up): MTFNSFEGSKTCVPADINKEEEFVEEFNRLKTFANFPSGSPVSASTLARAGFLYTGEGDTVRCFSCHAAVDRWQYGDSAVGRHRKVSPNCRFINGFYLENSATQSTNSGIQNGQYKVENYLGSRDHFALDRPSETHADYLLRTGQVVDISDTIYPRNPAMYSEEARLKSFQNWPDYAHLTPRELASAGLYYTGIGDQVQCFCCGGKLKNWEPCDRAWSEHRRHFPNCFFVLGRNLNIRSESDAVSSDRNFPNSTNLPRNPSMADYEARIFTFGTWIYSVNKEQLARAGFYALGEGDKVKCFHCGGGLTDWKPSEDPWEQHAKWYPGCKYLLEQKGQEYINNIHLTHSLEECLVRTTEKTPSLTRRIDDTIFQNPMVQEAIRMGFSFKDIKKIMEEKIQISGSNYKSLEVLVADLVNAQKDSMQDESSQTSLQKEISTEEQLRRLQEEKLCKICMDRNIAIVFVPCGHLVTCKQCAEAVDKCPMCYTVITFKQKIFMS

Dihydroorotate dehydrogenase (quinone), mitochondrial (Plasmodium falciparum (isolate 3D7)), sequence (Q08210 whole entry, looked up): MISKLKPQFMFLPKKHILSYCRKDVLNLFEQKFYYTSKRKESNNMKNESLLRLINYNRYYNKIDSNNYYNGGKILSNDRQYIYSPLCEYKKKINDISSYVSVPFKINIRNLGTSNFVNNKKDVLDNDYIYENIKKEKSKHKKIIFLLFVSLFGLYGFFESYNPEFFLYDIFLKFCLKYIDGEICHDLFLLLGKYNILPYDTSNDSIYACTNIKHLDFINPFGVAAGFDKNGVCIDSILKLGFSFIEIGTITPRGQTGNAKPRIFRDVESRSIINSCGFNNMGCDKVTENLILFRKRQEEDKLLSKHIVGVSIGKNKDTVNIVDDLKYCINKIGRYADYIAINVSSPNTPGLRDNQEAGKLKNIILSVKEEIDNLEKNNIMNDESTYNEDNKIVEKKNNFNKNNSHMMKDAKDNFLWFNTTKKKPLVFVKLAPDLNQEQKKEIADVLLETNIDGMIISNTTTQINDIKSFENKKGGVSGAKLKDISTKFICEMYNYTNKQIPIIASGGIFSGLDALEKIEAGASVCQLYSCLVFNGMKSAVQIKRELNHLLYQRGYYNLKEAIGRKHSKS

Row | Compound | z-score [1] | z-score [2] | z-score [3] | composite z-score [4] | z-score [5] | z-score [6] | z-score [7] | z-score [8] | z-score [9] | composite z-score [10]
1 | CCCCC(O)C1C=CC2C(=O)N(c3ccccc3)C(=O)C2N1Nc1ccccc1F (stereo not given) | -0.8 | -0.42 (inactive) | -0.459 (inactive) | -0.365 (inactive) | 1.14 (inactive) | -0.182 (inactive) | -0.221 (inactive) | 0.128 (inactive) | -0.786 | 0.691
2 | CCCC[C@@H]1C[C@H]1[C@@H](NC(=O)c1ccco1)c1ccc(Cl)cc1 | -0.653 | 1.44 (inactive) | 0.134 (inactive) | -0.284 (inactive) | 0.343 (inactive) | 0.657 (inactive) | -0.181 (inactive) | 0.16 (inactive) | -0.0142 | -0.124
3 | C[N+](C)(C)CCCC[C@@H]1NC(=O)[C@@H]2C[C@H](C(=O)NCCCCCN)[C@H](c3cccc(OCCO)c3)N2C1=O | -0.85 | -0.749 (inactive) | -1.23 (inactive) | -0.76 (inactive) | 0.131 (inactive) | 0.527 (inactive) | 0.0148 (inactive) | 0.597 (inactive) | 0.0758 | 0.191
4 | COc1ccc([Si](C)(C)[C@H]2[C@H](CCn3cc([C@H](O)c4ccccc4)nn3)O[C@@]3(C(=O)N(Cc4cccc(N5CCOC5=O)c4)c4ccccc43)[C@@H]2C)cc1 | -0.332 | 0.548 (inactive) | -1.59 (inactive) | -0.351 (inactive) | 1.43 (inactive) | 1.18 (inactive) | 0.196 (inactive) | 0.0133 (inactive) | -0.754 | -0.117
5 | [N-]=[N+]=Nc1ccccc1[C@H]1OC(c2ccc(OCCCO)cc2)=N[C@@]1(Cc1ccccc1)C(=O)O | 0.615 | -0.967 (inactive) | -0.149 (inactive) | 1.12 (inactive) | 0.631 (inactive) | 0.222 (inactive) | 0.451 (inactive) | 0.534 (inactive) | -0.434 | 0.0735
6 | COc1ccc([Si](C)(C)[C@H]2[C@H](CCO)O[C@@]3(C(=O)N(C)c4c(Br)cc(C)cc43)[C@@H]2C)cc1 | -6.47 | 0.0436 (inactive) | -9.16 (active) | 1.13 (inactive) | 0.814 (inactive) | 3.93 (inactive) | -0.185 (inactive) | -1.4 (inactive) | -6.31 | 0.184
7 | COCCOC(=O)N1C(=O)[C@@]2(c3cc(C#CC4=CCCCC4)ccc31)[C@H](C(N)=O)[C@H]1C(=O)O[C@H](c3ccccc3)[C@H](c3ccccc3)N1[C@@H]2c1ccc(OCCO)cc1 | -0.746 | 1.04 (inactive) | -1.95 (inactive) | 0.948 (inactive) | 1.67 (inactive) | 2.53 (inactive) | 0.0123 (inactive) | 0.505 (inactive) | -3.18 | -0.102
8 | O=C1NC(=O)C2C1C=CC(C(O)c1ccccc1)N2Nc1ccc(Cl)cc1Cl (stereo not given) | -2.45 | -17.3 (active) | -1.62 (inactive) | -0.782 (inactive) | 1.43 (inactive) | -15.4 (active) | 0.047 (inactive) | -0.224 (inactive) | -1.55 | 0.54
9 | C=C(C)C1C(=C)CN([C@H](CO)c2ccccc2)C1=O (stereo not given in full) | 1.04 | -2.16 (inactive) | 0.267 (inactive) | -0.232 (inactive) | -0.611 (inactive) | 0.229 (inactive) | 0.692 (inactive) | -0.829 (inactive) | -0.403 | -0.11
10 | CCOC(=O)[C@H]1CC=C2CC1C(=O)N1CCC[C@@H]1[C@@H]2O[Si](C)(C)C(C)(C)C (stereo not given in full) | 0.706 | -14.4 (active) | 0.425 (inactive) | -0.458 (inactive) | 0.543 (inactive) | -0.335 (inactive) | 0.665 (inactive) | -0.17 (inactive) | 1.04 | -0.167
11 | C=C(CCCC)C(=O)CC[C@H](OC(C)=O)c1cccc(OCCO)c1 | 0.0379 | -1.43 (inactive) | -0.602 (inactive) | -1.08 (inactive) | -0.387 (inactive) | -0.561 (inactive) | -0.878 (inactive) | -0.873 (inactive) | -0.482 | -0.0746
12 | CC(C)[C@@H](CO)NC(=O)[C@H]1[C@@H](c2ccccc2)N(c2ccccc2)O[C@@H]1C | 0.872 | -2.53 (inactive) | 0.751 (inactive) | -0.857 (inactive) | 0.0573 (inactive) | 1.2 (inactive) | -0.323 (inactive) | 0.506 (inactive) | 0.566 | -0.0999
13 | CC(C)N1C(=O)c2ccccc2[C@](C)(C(=O)NCc2ccccc2)[C@@H]1c1ccc(CO)cc1 | -0.394 | -0.704 (inactive) | -1.09 (inactive) | 0.0524 (inactive) | 1.06 (inactive) | -0.271 (inactive) | 0.0861 (inactive) | -0.681 (inactive) | 0.121 | 0.0623
14 | COCCOC(=O)N1C(=O)[C@@]2(c3cc(C#CC4=CCCCC4)ccc31)[C@H](C(=O)Nc1nc3ccccc3s1)[C@H]1C(=O)O[C@H](c3ccccc3)[C@H](c3ccccc3)N1[C@@H]2c1ccccc1OCCO | 0.444 | 0.794 (inactive) | -0.386 (inactive) | 1.37 (inactive) | 1.16 (inactive) | 1.99 (inactive) | -0.653 (inactive) | -0.883 (inactive) | -0.575 | -0.05
15 | CN1C(=O)[C@]2(Cc3ccccc3)N=C(c3ccc(OCCCO)cc3)O[C@@H]2c2ccccc21 | -0.635 | -1.79 (inactive) | -2.57 (inactive) | 0.539 (inactive) | 0.814 (inactive) | 1.13 (inactive) | 0.757 (inactive) | 0.0422 (inactive) | -2.41 | 0.0617
16 | COc1ccc(C(=O)Nc2cccc(CN3C(=O)[C@]4(O[C@H](CCO)[C@@H]([Si](C)(C)c5ccc(OC)cc5)[C@@H]4C)c4ccccc43)c2)cc1 | -6.28 | -3.7 (inactive) | -9.11 (active) | 0.255 (inactive) | 1.01 (inactive) | 4.05 (inactive) | 0.127 (inactive) | -0.903 (inactive) | -6.27 | 0.0847
17 | CCCCCN1CC=CC23O[C@@H]4/C=C\CCCOC(=O)C4[C@H]2C(=O)N(C(CO)C(C)C)[C@@H]3C1=O (stereo not given in full) | 1.05 | 0.367 (inactive) | 0.641 (inactive) | -2.08 (inactive) | -0.124 (inactive) | 0.226 (inactive) | 0.299 (inactive) | 0.0539 (inactive) | 0.574 | 0.177
18 | COc1ccc([Si](C)(C)[C@@H]2[C@@H](CCO)O[C@]3(C(=O)N(Cc4ccc(N5C(=O)COc6ccccc65)cc4)c4ccccc43)[C@H]2C)cc1 | -1.59 | 1.54 (inactive) | -2.01 (inactive) | -0.0524 (inactive) | 2.5 (inactive) | 4.73 (inactive) | -0.238 (inactive) | -0.639 (inactive) | -3.64 | -0.0559
19 | COC(=O)C(CC#Cc1ccc2c(c1)[C@]1(C(=O)N2)[C@H](c2ccc(O)cc2)N2[C@H](c3ccccc3)[C@H](c3ccccc3)OC(=O)[C@H]2[C@@H]1C(=O)Nc1nc2ccccc2s1)C(=O)OC | 0.0384 | -1.11 (inactive) | 1.05 (inactive) | -5.21 (inactive) | 1.27 (inactive) | -1.44 (inactive) | 0.666 (inactive) | 1.04 (inactive) | 0.12 | -0.313
20 | COCCOC(=O)N1C(=O)[C@@]2(c3ccccc31)[C@H](c1ccccc1OCCO)N1[C@H](c3ccccc3)[C@H](c3ccccc3)OC(=O)[C@H]1[C@@H]2C(=O)Nc1nc2ccccc2s1 | 0.487 | 1.33 (inactive) | -0.442 (inactive) | 0.662 (inactive) | 2.76 (inactive) | 2.22 (inactive) | 0.931 (inactive) | 1.74 (inactive) | 0.0081 | 0.0623
21 | C=CCN1C(=O)[C@]2(O[C@H](CCO)[C@@H]([Si](C)(C)c3ccc(OC)cc3)[C@@H]2C)c2cc(N3CCCCC3=O)ccc21 | -3.6 | 1.22 (inactive) | -5.89 (inactive) | -1.45 (inactive) | -0.577 (inactive) | 2.97 (inactive) | 0.575 (inactive) | -0.648 (inactive) | -6.02 | -0.258
22 | C=CC[C@@]1(C(=O)N(C)C)N=C(c2ccc(OCCCO)cc2)O[C@@H]1c1ccccc1N=[N+]=[N-] | -0.614 | 0.093 (inactive) | -2.82 (inactive) | -0.007 (inactive) | 0.314 (inactive) | 0.274 (inactive) | -0.112 (inactive) | 0.0912 (inactive) | -1.71 | 0.0794
23 | O=C1NC(=O)C2C1C=CC(C(O)c1cccc3ccccc13)N2Nc1ccccn1 (stereo not given) | -0.692 | 0.268 (inactive) | -1.74 (inactive) | 0.305 (inactive) | 0.226 (inactive) | 0.798 (inactive) | -0.334 (inactive) | 0.638 (inactive) | -0.94 | 0.276
24 | CN1C2C=C(CCCO)C(C3C(=O)N(C(N)=O)C(=O)C32)C1c1ccc(CN2CCCC2)cc1 (stereo not given) | -0.163 | 0.464 (inactive) | -0.508 (inactive) | -0.157 (inactive) | 0.661 (inactive) | -0.56 (inactive) | 0.359 (inactive) | 0.259 (inactive) | -0.287 | -0.0703
25 | O=C(NCc1ccccc1)[C@@]1(CCS(=O)(=O)c2ccccc2)N=C(c2ccc(OCCCO)cc2)O[C@H]1c1ccccc1 | 1.36 | 1.01 (inactive) | -0.705 (inactive) | 1.05 (inactive) | -0.0304 (inactive) | 1.46 (inactive) | 0.714 (inactive) | 1.62 (inactive) | 0.448 | 0.202
